These are literature values, as cited in PubChem BioAssay AID977611.

A short description of the data set: PubChem AID 977611. The following applies: PDB protein-ligand complexes, literature Kd.

Molecules are shown by their SMILES. Among all 3,900 compounds or so, about 3,900 (100%) were called active. The limit is not given here; nearly all actives have Kd up to about 4200 µM. The set was probably picked from earlier hits. The list shows a part of the results. Starred links: 1 amine or outer side, 2 acyl side, 3 side chain; linkers in the order of their positions; H or OH if unused. Where a SMILES comes first, the peptide text is derived from it. Non-standard residues stand in square brackets, D forms with d. Residues, ends and D or L forms follow the SMILES beside them. Bridges are numbered along the chain shown (N, C = ends). [ ]: non-standard residue; d: D form. X1 = CN(C)C(N)NCCC[C@H](N[*:1])C(=O)[*:2]; Orn(CH(NH2)2) = NC(N)NCCC[C@H](N)C(=O)O; Lys(Me2) = CN(C)CCCC[C@H](N)C(=O)O; Lys(Me) = CNCCCC[C@H](N)C(=O)O

The Kd is the constant that tells how readily two partners part at equilibrium. `C=C(C)/C=C/[C@H]1[C@@H](C)CCCC1(C)C`: the Kd (protein: Cellular Retinal Binding Protein, PDB entry 4ciz) was 0.051 µM (active). As for `CC(C)C(=O)C[N+]1=C2N=C(N3CCOC[C@H]3C)CC(=O)N2CC[C@H]1C(F)(F)F`, for the setting “protein: PHOSPHATIDYLINOSITOL 3-KINASE CATALYTIC SUBUNIT TYPE 3 Vsp34, PDB entry 4uwl”, the Kd was 0.0027 µM (active).

Regarding `Cn1cnc2nc(N)[nH]c(=O)c21`, where the note is “protein: rRNA N-glycosidase, PDB entry 4i47”, the dissociation constant (Kd) was 0.12 µM (active). With `NCC(=O)NCC(=O)NCC(=O)N[C@@H](CO[P+](O)(O)O)C(=O)NCC(=O)NCC(=O)NCC(=O)O`, the dissociation constant Kd (protein: 14-3-3 protein, PDB entry 1a37) is 0.12 µM (active).

Take `OC[C@H]1O[C@@H](Sc2ccc3ccccc3c2)[C@H](O)[C@@H](O)[C@H]1O`: for the setting “protein: PA-I GALACTOPHILIC LECTIN, PDB entry 4a6s”, the Kd is 6.3 µM (active). Consider `CC[C@H](C)[C@@H]1NC(=O)[C@H](Cc2cnc[nH]2)NC(=O)[C@H]([C@@H](C)CC)NC(=O)[C@H](CCCNC(N)N)NC(=O)[C@@H](N)CSSC[C@@H](C(=O)O)NC(=O)[C@H]([C@@H](C)O)NC(=O)[C@H](Cc2ccc(O)cc2)NC(=O)[C@H](Cc2ccccc2)NC(=O)[C@H](C)NC(=O)[C@H](CCCNC(N)N)NC(=O)CNC(=O)[C@@H]2CCCN2C(=O)CNC1=O`, for which the Kd (protein: Fab mAb 447-52D Light Chain, PDB entry 4m1d) is 0.023 µM (active). For the compound `CC[C@H](C)[C@@H]1NC(=O)[C@H](CCCCN)NC(=O)[C@H](Cc2ccccc2)NC(=O)CNC(=O)[C@H](Cc2ccc(O)cc2)NC(=O)[C@H](CC(C)C)NC(=O)[C@H](CCCNC(N)N)NC(=O)[C@@H](NC(=O)CN)CSSC[C@@H](C(=O)NCC(=O)O)NC(=O)CNC(=O)[C@H](Cc2cnc[nH]2)NC1=O` (H-GC[Orn(CH(NH2)2)]LYGFKIHGCG-OH; disulfide 2-12), the Kd (protein: Casein kinase II subunit alpha, PDB entry 4ib5) was 0.56 µM (active).

For the compound `COc1cc2c(Nc3ccc(NC(=O)c4ccccc4)cc3)ncnc2cc1O`, the Kd (protein: Bifunctional protein GlmU, PDB entry 4e1k) is 0.5 µM (active). Regarding `NC(N)NC[C@H]1Cc2ccccc2[C@@H]1NC(=O)C(=O)Nc1ccc(Cl)c(F)c1`, the Kd (protein: HIV-1 glycoprotein, PDB entry 4i54) was 0.11 µM (active). As for `NCCCCCC(=O)N[C@H]1Cc2ccccc2[C@@H]1Cc1ccc2c(c1C(=O)O)OCO2`, the Kd (protein: INTEGRASE, PDB entry 4cgi) is 752 µM (active) and the Kd (protein: INTEGRASE, PDB entry 4cgj) was 1460 µM (active). Regarding `O[P+](O)(O)O[P+](O)(O)O[P+](O)(O)O`, the Kd runs as follows: (protein: DNA primase small subunit, PDB entry 4lil) 12.5 µM (active); (protein: Thiamine-triphosphatase, PDB entry 3tvl) 100 µM (active). With `C[C@@H](O)[C@H](NC(=O)[C@@H]1CCCN1C(=O)[C@H](CO[P+](O)(O)O)NC(=O)[C@@H](N)Cc1ccc(O)cc1)C(=O)N[C@@H](CO[P+](O)(O)O)C(=O)N1CCC[C@H]1C(=O)N[C@@H](CO)C(=O)N[C@@H](Cc1ccc(O)cc1)C(=O)N[C@H](C=O)CO[P+](O)(O)O`, the Kd (protein: CTD INTERACTING DOMAIN of RNA processing factor SCAF8, PDB entry 3d9k) is 19 µM (active). For `C[C@@H](O)[C@H](NC(=O)[C@@H]1CCCN1C(=O)[C@H](CO[P+](O)(O)O)NC(=O)[C@@H](N)Cc1ccc(O)cc1)C(=O)N[C@@H](CO)C(=O)N1CCC[C@H]1C(=O)N[C@@H](CO)C(=O)N[C@@H](Cc1ccc(O)cc1)C(=O)N[C@@H](CO[P+](O)(O)O)C(=O)N1CCC[C@H]1C=O`, the Kd (protein: CTD INTERACTING DOMAIN of RNA processing factor SCAF8, PDB entry 3d9l) was 68 µM (active). In the case of `CNc1nc(C)c(-c2nc(Nc3cccc(C(=O)N4CCOCC4)c3)ncc2C#N)s1`, the Kd (protein: CYCLIN-DEPENDENT KINASE 2, PDB entry 4bcq) was 0.147 µM (active).

Consider `C[C@H](N)C(=O)N[C@@H](CCCNC(N)N)C(=O)N[C@H](C(=O)N[C@@H](CCCCN(C)C)C(=O)N[C@@H](CCC(N)=O)C(=O)N[C@H](C(=O)O)[C@@H](C)O)[C@@H](C)O` (H-A[Orn(CH(NH2)2)]T[Lys(Me2)]QT-OH), for which the Kd reads like this: (protein: WD-repeat protein 5(WDR523), PDB entry 2o9k) 77 µM (active); (protein: bromodomain PHD finger transcription factor, PDB entry 2fsa) 5 µM (active). Regarding `C[C@H](N)C(=O)N[C@@H](CCCNC(N)N)C(=O)N[C@H](C(=O)N[C@@H](CCCCN)C(=O)N[C@@H](CCC(N)=O)C(=O)N[C@H](C(=O)O)[C@@H](C)O)[C@@H](C)O` (H-A[Orn(CH(NH2)2)]TKQT-OH), for the setting “protein: Histone-lysine N-methyltransferase NSD3, PDB entry 4gne”, the Kd is 3400 µM (active). For `C[C@H](N)C(=O)N[C@@H](CCCNC(N)N)C(=O)N[C@H](C(=O)N[C@@H](CCCCN)C(=O)N[C@@H](CCC(N)=O)C(=O)N[C@H](C(=O)N[C@@H](C)C(=O)N[C@@H](CCCNC(N)N)C(=O)N[C@@H](CCCCN)C(=O)N[C@@H](CO)C(=O)O)[C@@H](C)O)[C@@H](C)O`, the equilibrium dissociation constant (Kd) (protein: BHC80 PHD domain, PDB entry 2puy) was 30 µM (active). On to `C[C@H](N)C(=O)N[C@@H](CCCNC(N)N)C(=O)N[C@H](C(=O)N[C@@H](CCCCN)C(=O)N[C@@H](CCC(N)=O)C(=O)N[C@H](C(=O)N[C@@H](C)C(=O)N[C@@H](CCCNC(N)N)C(=O)N[C@@H](CCCCN)C(=O)O)[C@@H](C)O)[C@@H](C)O`, for which the Kd (protein: Histone-lysine N-methyltransferase NSD3, PDB entry 4gnf) was 450 µM (active). Take `C[C@H](N)C(=O)N[C@@H](CCCNC(N)N)C(=O)N[C@H](C(=O)N[C@@H](CCCCN)C(=O)N[C@@H](CCC(N)=O)C(=O)O)[C@@H](C)O[P+](O)(O)O`: where the note is “protein: human Survivin, PDB entry 3uig”, the Kd was 4.8 µM (active). For `CNCCCC[C@H](NC(=O)[C@@H](NC(=O)[C@H](CCCNC(N)N)NC(=O)[C@H](C)N)[C@@H](C)O)C(=O)N[C@@H](CCC(N)=O)C(=O)N[C@H](C(=O)O)[C@@H](C)O` (H-A[Orn(CH(NH2)2)]T[Lys(Me)]QT-OH), the Kd (protein: human Chromodomain-helicase-DNA-binding protein 1(CHD1), PDB entry 2b2v) is 17 µM (active). As for `C[C@H](N)C(=O)N[C@@H](CCCNC(N)N)C(=O)N[C@H](C(=O)N[C@@H](CCCCN)C(=O)N[C@@H](CCC(N)=O)C(N)=O)[C@@H](C)O`, the Kd (protein: WD-repeat protein 5(WDR5), PDB entry 2co0) was 3.3 µM (active). Turning to `C[C@H](N)C(=O)N[C@@H](CCCNC(N)N(C)C)C(=O)N[C@H](C(=O)N[C@@H](CCCCN(C)C)C(=O)N[C@@H](CCC(N)=O)C(=O)N[C@H](C(=O)N[C@@H](C)C(=O)O)[C@@H](C)O)[C@@H](C)O` (stereo partly specified) (H-A[X1]T[Lys(Me2)]QTA-OH), the Kd (protein: hPHD-HD1 complex, PDB entry 2vpg) is 2.1 µM (active).

Regarding `C[C@H](N)C(=O)N[C@@H](CCCNC(N)N)C(=O)N[C@H](C(=O)N[C@@H](CCCCN)C(=O)N[C@@H](CCC(N)=O)C(=O)NCC(=O)O)[C@@H](C)O` (H-A[Orn(CH(NH2)2)]TKQG-OH), the Kd (protein: WD-repeat protein 5(WDR523), PDB entry 2h9m) was 35 µM (active).
